In paper PMC7819943, “Rice protein-binding microarrays: a tool to detect cis-acting elements near promoter regions in rice”:
The full ranking holds about 39,000 sequences; the median of “fluorescence intensity (a.u.)” is about 4,300, and the highest 2% start at about 39,000. For the sample, the highest values were picked, then their nearest neighbours and some sequences at random.

biological target: T1, OsSMF1 (Oryza sativa, UniProt Q6ZLB0 1-436); test: protein-binding microarray (RPBM); PBS, 2% BSA, 51.3 ng/ul salmon testes DNA, 50 uM zinc acetate, 200 nM TF, 25 C, 1 h; high values mean tight binding; details: protein: recombinant; tags: N-terminal polyhistidine and DsRed monomer fusion (pET32a); chain copies: 2; label: CyDye5-dUTP incorporated in the synthesized complementary strand; 3' TTTTT single-stranded linker to array surface; dsDNA, one strand shown
T1 sequence: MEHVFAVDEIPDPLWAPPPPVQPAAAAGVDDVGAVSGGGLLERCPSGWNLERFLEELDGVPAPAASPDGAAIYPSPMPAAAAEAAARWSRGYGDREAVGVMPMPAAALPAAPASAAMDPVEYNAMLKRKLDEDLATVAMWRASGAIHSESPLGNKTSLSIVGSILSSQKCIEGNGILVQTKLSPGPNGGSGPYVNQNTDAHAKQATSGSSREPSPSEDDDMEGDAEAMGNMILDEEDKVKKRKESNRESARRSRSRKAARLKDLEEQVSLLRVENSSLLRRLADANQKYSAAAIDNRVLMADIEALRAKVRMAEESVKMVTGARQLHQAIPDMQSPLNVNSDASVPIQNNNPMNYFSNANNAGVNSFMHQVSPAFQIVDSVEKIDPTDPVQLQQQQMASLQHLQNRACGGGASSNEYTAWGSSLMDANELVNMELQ
How it was run: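 In PBS with 2% BSA, salmon testes DNA and 50 µM zinc acetate, 200 nM protein was incubated on a custom Agilent array at 25 °C for 1 h and then washed off. The array had been made double-stranded by primer extension with Cy5-dUTP and blocked with 2% BSA. The proteins were transcription factors fused N-terminally to polyhistidine and DsRed, expressed in E. coli BL21-CodonPlus and purified on Ni–NTA. The binding signal is per-feature fluorescence intensity (arbitrary units) from an Axon 4000B scanner.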

| Sequence | binding signal |
| --- | --- |
| GGCCAGGCCACCCCAACACGCCAGCCTCCCGGGCCGTTGACGGAGTCACCTAGTGCAG | 3250 fluorescence intensity (a.u.) |
| ATGTTGACTCGTTTGCCTGTGTTCCTCTTGCTGCTATTCACGGAGTCACCTAGTGCAG | 3230 fluorescence intensity (a.u.) |
| TCAGGTGAAATCTGCTTCAGCCATATTCATTGGTAATCAGCGGAGTCACCTAGTGCAG | 3600 fluorescence intensity (a.u.) |
| TAGGATTCAGCTCCTTCCTATTAGGGGTTCACCCGCGAGTCGGAGTCACCTAGTGCAG | 13800 fluorescence intensity (a.u.) |
| CTTGCATTCCTTTTCTTCTCCTGAACTATATAAACACACTCGGAGTCACCTAGTGCAG | 3290 fluorescence intensity (a.u.) |
| AATGTAGGCACCATACCATGACTGTTTTCACACATTGTACCGGAGTCACCTAGTGCAG | 3580 fluorescence intensity (a.u.) |
| CGGTGGCAGCCCGGCGGCGTGGAGCGCGCTGCTTAGCGCGCGGAGTCACCTAGTGCAG | 53600 fluorescence intensity (a.u.) |
| GCGCCGCCGGCGCCGCGGCGCGGCCGATGACCACGCCGGACGGAGTCACCTAGTGCAG | 3490 fluorescence intensity (a.u.) |
| CCACACACCATTGCCGCATCATCCACCACCGCCTCCTCAGCGGAGTCACCTAGTGCAG | 5210 fluorescence intensity (a.u.) |
| CAATCCAACCGTCGTCGCGCCGCACACCGGCCACCCACCCCGGAGTCACCTAGTGCAG | 20700 fluorescence intensity (a.u.) |
| CTCGCTGCTTCGCCCGCCACGTCACCCTCCTCCTCCTCCCCGGAGTCACCTAGTGCAG | 62000 fluorescence intensity (a.u.) |
| AATCGTGTCCATGGTCTCCACCTCACGGGAGATTCTCCGCCGGAGTCACCTAGTGCAG | 3830 fluorescence intensity (a.u.) |
| CAAACTGCAACTCCAATATCACATTTTCTTTCTCTTTTCCCGGAGTCACCTAGTGCAG | 19700 fluorescence intensity (a.u.) |
| CCGCGCCACCTCATGCCGTGACGTGCAGATCCCCTCCTCCCGGAGTCACCTAGTGCAG | 7890 fluorescence intensity (a.u.) |
| GCAGAGGCGGCGAGGCTCGGCTTCTTCTCGAACGGCGCCGCGGAGTCACCTAGTGCAG | 27600 fluorescence intensity (a.u.) |
| TTTTCATTTTAGTGCCACGTAAGCACCACATCGATGCCACCGGAGTCACCTAGTGCAG | 41200 fluorescence intensity (a.u.) |
| TATGTATGAATGACAACACCGCCACGTCAGCGCCACGTCACGGAGTCACCTAGTGCAG | 50400 fluorescence intensity (a.u.) |
| ACAAGTACTACACGCGAATGTATTTCAATAGAAATTTATCCGGAGTCACCTAGTGCAG | 35600 fluorescence intensity (a.u.) |
| AACAGCTCAATTAATTAATCGCCCACACCGAAGCGCGCACCGGAGTCACCTAGTGCAG | 39800 fluorescence intensity (a.u.) |
| TCTCCCCTCTCCTTCCTCCTCTCCTTTCCCCTCCTCTCTTCGGAGTCACCTAGTGCAG | 17100 fluorescence intensity (a.u.) |
| GTTGAGGTCTCGCGCTCCCGTCCTCGTCTCGTCCTCTCCCCGGAGTCACCTAGTGCAG | 21500 fluorescence intensity (a.u.) |
| GGACACACACCCACACGCGCATCCATCCATCCATCCATCCCGGAGTCACCTAGTGCAG | 3220 fluorescence intensity (a.u.) |

| Sequence | binding signal |
| --- | --- |
| CCCTGGGTGGTTTTGGAGGTGGTTTTGGTTGACGTGGCGCCGGAGTCACCTAGTGCAG | 21400 fluorescence intensity (a.u.) |
| TAAGCTCCAAAGCCAGCTATAGCATGAGCTCCAAAATATACGGAGTCACCTAGTGCAG | 45700 fluorescence intensity (a.u.) |
| TGTGATTGTATTGGTTACTAGAGTAGTATTTAGTAGAGATCGGAGTCACCTAGTGCAG | 42200 fluorescence intensity (a.u.) |
| AGATGGGAAATAAAGGGTGGTGACATGGCACACTGACATGCGGAGTCACCTAGTGCAG | 10800 fluorescence intensity (a.u.) |
| GGGTCATATAGAGACGACGATCAAATTTACCTTATTTTAACGGAGTCACCTAGTGCAG | 3240 fluorescence intensity (a.u.) |
| TTGAAACGTAACACTTGATATATGTATACATTATCCAACCCGGAGTCACCTAGTGCAG | 3150 fluorescence intensity (a.u.) |
| CCCACGGCGCAACGATGACGATGACGATGCCCTTCCGGCGCGGAGTCACCTAGTGCAG | 46900 fluorescence intensity (a.u.) |
| ACCACCCGAGACGCGACGTGGCGGCGGGCATGCAGCACCCCGGAGTCACCTAGTGCAG | 5050 fluorescence intensity (a.u.) |
| CGCACGATGATCATGTGTTGGTGTTGGCATGCAATGCAACCGGAGTCACCTAGTGCAG | 3780 fluorescence intensity (a.u.) |
| TACTTATCCAGATTCAAAAGATAAAATTTATTATATTATACGGAGTCACCTAGTGCAG | 12600 fluorescence intensity (a.u.) |
| GCGTGTGCATCTGCCATGTAATCCAAAATATAGCCATGAACGGAGTCACCTAGTGCAG | 3660 fluorescence intensity (a.u.) |
| GACTTGCGGCCACGGAGTCAGGGCCGTGCACGTGGAGGTACGGAGTCACCTAGTGCAG | 4910 fluorescence intensity (a.u.) |
| GTGTAGTTGGAGCGCGCGGTGGAAGATGAACAAGCTCAGCCGGAGTCACCTAGTGCAG | 41200 fluorescence intensity (a.u.) |
| TGGGCCGTGATTGAGGCCTATATATACGTGGCCTGACAAACGGAGTCACCTAGTGCAG | 4000 fluorescence intensity (a.u.) |
| ATGCACTTCCTGTCACGGTCCGGCCCATCCTAGCTGCCGGCGGAGTCACCTAGTGCAG | 3290 fluorescence intensity (a.u.) |
| TGACCGGCGCAGCTCGCGCCACGTCACCCGCACGCGCCGCCGGAGTCACCTAGTGCAG | 8600 fluorescence intensity (a.u.) |
| TTACAGGTGTTGTCATTTTATGTGACCGGTCAGACCGGGCCGGAGTCACCTAGTGCAG | 4510 fluorescence intensity (a.u.) |
| TATATTCGTGTCATTTAGATACCATACCACATCCTGCTACCGGAGTCACCTAGTGCAG | 3240 fluorescence intensity (a.u.) |
| CGGCATTATATACTAAAGAAAATGGAGGGAGTAGGAATCACGGAGTCACCTAGTGCAG | 28700 fluorescence intensity (a.u.) |
| ACAACAGCTCGATCCATCCACGCGCGCGTGACGGCTCGGCCGGAGTCACCTAGTGCAG | 4690 fluorescence intensity (a.u.) |
| CGTCTCATTCTCTCTCCACATTTCCTTTTGATCCCTTCTCCGGAGTCACCTAGTGCAG | 24300 fluorescence intensity (a.u.) |
